From PubChem BioAssay
PNC inhibitor – perinucleolar compartment assembly inhibition; PC3M PTB-GFP, PNC prevalence imaging, 16 h; stronger effect = lower value; activity change (PNC), negative = inhibition, % at 10 µM; AID 2417; actives 3.1% (n = 140,000);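 active means readout at or below -70, meaning at least 70% loss of cells showing the perinucleolar compartment, a nuclear body marking cancer cells; inconclusive means readout between -30 and a set limit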;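 further: plate controls were DMSO wells for no effect and camptothecin positive control wells for full effect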
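Read-out is percentage of cells bearing a perinucleolar compartment, from automated 20x imaging of fixed, Hoechst-stained PC3M PTB-GFP cells. Cells were seeded 4 h, then exposed 16 h to compound (23 nl of library stock) in duplicate plates.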
HTT cytoprotect – protects HTT-Q103 PC12 cells, measured by ATP | PC12 HTT-Q103 induced, cytoprotection, ATP luminescence, 40 h | Potency, µM (series often up to 56.4 µM), for inactives: cytoprotection (ATP increase), usual class: activators | actives 0.14% (n = 230,000) | AID 1471; further: potency means the concentration at half of the fitted maximal effect; % of control where 0% means no effect; nearly all actives have a fitted effect of over 45% in size
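Quantitative HTS on tebufenozide-induced (100 nM) PC12 cells expressing HTTQ103 exon 1–GFP; compounds tested as a concentration series; survival measured via cellular ATP.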
NPSR antagonist – blocks cAMP signaling of the human neuropeptide S receptor | AID 1461 | Q6W5P4 | actives 1% (n = 220,000) | Potency, µM (series often up to 38.3 µM), without a hit: at the top dose activity change, negative = inhibition, hits mostly inhibitors | CHO-NPSR cells, cAMP TR-FRET, antagonist mode; further: potency means the concentration at half of the fitted maximal effect; on the % scale 0 is the no-effect control and ±100 the full control effect; nearly all actives have a fitted effect of over 50% in size
Target sequence (Q6W5P4 whole entry, looked up): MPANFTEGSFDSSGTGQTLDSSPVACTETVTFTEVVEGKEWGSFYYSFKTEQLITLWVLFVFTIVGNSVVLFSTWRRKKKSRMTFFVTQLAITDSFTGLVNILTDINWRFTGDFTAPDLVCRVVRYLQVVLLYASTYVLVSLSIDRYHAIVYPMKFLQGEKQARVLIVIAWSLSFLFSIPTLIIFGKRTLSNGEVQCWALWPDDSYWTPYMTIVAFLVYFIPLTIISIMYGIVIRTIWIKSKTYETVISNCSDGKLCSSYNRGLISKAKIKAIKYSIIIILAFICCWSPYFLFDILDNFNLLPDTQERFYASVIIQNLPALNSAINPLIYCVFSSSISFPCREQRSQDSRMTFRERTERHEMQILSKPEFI
IMPase Li inh – cell-permeable IMPase inhibitors with lithium potentiation. CHO-M1 cells, IP1 TR-FRET (IP-One), carbachol + lithium. Potency, µM (titrated, usually from 59.4 µM), for the others: top-dose activity, negative = IMPase inhibition, usual class: inhibitors. actives 0.35% (n = 210,000);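 further: IP1 builds up when IMPase is blocked and the TR-FRET signal falls; potency means the concentration at half of the fitted maximal effect; plate controls were basal vehicle for no effect and high inhibitor control for full effect; nearly all actives have a fitted effect of over 50% in size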
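IP1 accumulation measured by competitive TR-FRET in lysed CHO-M1 cells after 30 min compound exposure at 37C, with a small lithium addition to potentiate weak responses. Hill-equation AC50 from ratio and donor-channel data.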
HTT aggregate – mutant huntingtin aggregation inhibition; PC12 HttQ103-GFP aggregates, Acumen cytometry, 40 h; Potency, µM (series often up to 46.1 µM), for inactives: at the highest dose activity change, negative = inhibition, most hits filed as inhibitors; actives 1.1% (n = 220,000); further: potency means the concentration at half of the fitted maximal effect; on the % scale 0 is the no-effect control and ±100 the full control effect; nearly all actives have a fitted effect of over 60% in size
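Read-out: GFP aggregate count by laser scanning cytometer (488 nm excitation, 500-530 nm emission, 1–25 µm objects >6 SD above background). Cells: PC12, inducible HTTex1-Q103-GFP, 100 nM tebufenozide; compounds titrated.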
IMPase cell inh – membrane-permeable compound that blocks inositol monophosphatase | CHO-M1 cells, IP1 accumulation, HTRF TR-FRET ratio | inhibition (IP1 accumulation), % at 46.1 µM | 120,000 tested, under 10 active; active means well fitted curve in the direction sought with a large enough effect in the signal ratio, not every such curve was filed as active; inconclusive means small, poorly fitted or top-dose-only effect, or a change in a side signal; inactive means no such curve, though single readings can be large or run the other way; the % refers to the signal ratio;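 further: cells stimulated with carbachol in lithium chloride buffer; plate controls were DMSO basal wells for no effect and reference inhibitor wells for full effect; higher means more IMPase inhibition seen as more IP1 and lower FRET ratio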
Target sequence (P97697 whole entry, looked up): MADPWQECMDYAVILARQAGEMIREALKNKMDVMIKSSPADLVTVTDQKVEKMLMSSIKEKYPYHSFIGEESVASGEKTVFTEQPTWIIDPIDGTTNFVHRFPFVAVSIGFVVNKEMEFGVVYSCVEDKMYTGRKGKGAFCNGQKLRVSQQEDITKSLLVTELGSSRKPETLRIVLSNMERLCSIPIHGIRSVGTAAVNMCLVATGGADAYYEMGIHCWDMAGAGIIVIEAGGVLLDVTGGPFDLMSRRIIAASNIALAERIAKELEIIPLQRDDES
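The IP-One HTRF competitive assay in carbachol-stimulated CHO-M1 cells quantifies cellular IP1. Compounds spanned up to 46 uM final, and activity is expressed as AC50 from concentration-response fits of the ratio and donor data.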
Starred values were filed as active, the others as inactive; ? = inconclusive; . = no result shown; [ ] = another dose, or the depositor's remark. Compounds with a hit are over-represented: about 3.4% of the library has one in this group of screens. Unless noted, the call rests on the fitted dose curve; in most records, active means well fitted curve in the direction sought with a large enough effect; inconclusive means small, poorly fitted or top-dose-only effect, or another doubt; inactive means no such curve, though single readings can be large; an effect the other way counts as inactive or inconclusive.

SMILES	PNC inhibitor	HTT cytoprotect	NPSR antagonist	IMPase Li inh	HTT aggregate	IMPase cell inh
Cc1ccccc1NN1C(=O)C=CC1=O	?	8%[10 µM]	-3%[46.1 µM]	10%[38.3 µM]	-8%	-2[1.84 µM]
Cc1c(Nc2cc(Cl)c3nonc3c2[N+](=O)[O-])c(=O)n(-c2ccccc2)n1C	.	-205%	6.3µM*	25%	?	.
CC1CCN(c2ccc(C(=O)O)cc2N)CC1	9	-6%	0%[46.1 µM]	.	8%	1
CC(C)COCc1ccc(O)c2ncccc12	.	-153%	38%	.	10µM*	.
O=[N+]([O-])c1cnc(N2CCCCC2)c([N+](=O)[O-])c1	?	-18%[10 µM]	22%	5%	?	.
COc1ccc(C2C3=C(CCCC3=O)Nc3nc(SCc4ccccc4)nn32)cc1OC (stereo not drawn)	-86*	38%[10 µM]	-19%[46.1 µM]	-10%[38.3 µM]	14%	2
CC(/C=N/NC(=O)c1cc(-c2ccncc2)nc2ccccc12)=C\c1ccco1	-87*	-111%	?	13%[38.3 µM]	?	0
CO[C@@H]1COC(=O)C/C=C\[C@@H](C)[C@H](OC)COC(=O)C/C=C\[C@H]1C	.	-5%[10 µM]	.	.	.	.
O=C(NC(=S)N1CCCc2ccccc21)c1ccccc1	91	29%	-8%[46.1 µM]	-17%[38.3 µM]	-26%	9
COc1ccc(NS(=O)(=O)c2ccc(-n3nnc4ccccc43)c([N+](=O)[O-])c2)cc1	23	5%	-21%[46.1 µM]	-12%[38.3 µM]	-10%[9.22 µM]	-1
CCCS(=O)(=O)NCCc1cc2ccc(C)cc2[nH]c1=O	28	-7%[10 µM]	6%[46.1 µM]	2%	-14%	-6
N#C/C(=C\c1ccc(N2CCCCC2)o1)C(=O)Nc1cccc(Br)c1	-108*	-10%[10 µM]	-23%	9%	?	.
CC(C)OC(=O)c1c2nc3ccccc3nc2n2c1[nH]c(=O)c1ccccc12	11	-28%[10 µM]	10µM*	17%[38.3 µM]	-22%	?
COCCCN(CCC#N)C(=O)c1c(-c2c(Cl)cccc2Cl)noc1C	.	5%[10 µM]	-13%	.	10%[9.22 µM]	.
O=C(COC(=O)c1ccccc1C(=O)c1ccc(Cl)c([N+](=O)[O-])c1)NC1CCCCCC1	-22	-96%	10µM*	49%[38.3 µM]	?	9
Cn1cc(Br)c(C(=O)NC(=S)N2CCN(c3ccccn3)CC2)n1	-86*	.	17%	-2%	4%	.
Cc1ccc(C(=O)C2=C(O)C(=O)N(CCCn3ccnc3)C2c2ccc(OC(C)C)cc2)o1 (stereo not drawn)	?	-12%[0.074 µM]	?	14µM*	24%	?
CC(C)c1nnc(SCC(=O)Nc2ccc3c(c2)OCO3)n1C	-100*	-2%[10 µM]	-6%[46.1 µM]	3%	2%	1
Cc1ccc(C)c(NC(=O)Cn2cc(C(=O)C3CCCCC3)c3ccccc32)c1	.	.	.	.	.	-14
C[C@@H](C(=O)NCc1cccc2ccccc12)[C@H]1C[C@]1(C)[C@H](NC(=O)OCc1ccccc1)c1ccccc1	.	-4%	.	2%	.	.
NC(=O)N/N=C/c1cc(Br)ccc1OC(=O)c1ccccc1	-81*	.	12%	-3%	-11%	.
CCOC(=O)c1sc2ncn(/N=C/c3ccccn3)c(=O)c2c1C	30	18%	10%[46.1 µM]	-5%[38.3 µM]	8%	?
CCn1c(SCC(=O)c2ccc3c(c2)OCCO3)nnc1-c1ccco1	-86*	17%[10 µM]	-13%[46.1 µM]	21%[38.3 µM]	23%	-9
CC1=C(C(=O)Nc2ccccc2)C(c2cccc([N+](=O)[O-])c2)Nc2nc3ccccc3n21 (stereo not drawn)	?	-21%	-28%[46.1 µM]	30%[38.3 µM]	14%	1
CN(C)c1ccc(/C=c2/sc3n(c2=O)NC2(c4ccccc4)N(C)C(=O)N(C)C2(c2ccccc2)N=3)cc1 (stereo not drawn)	-84*	.	5%	-2%	19%	.
SMILES	PNC inhibitor	HTT cytoprotect	NPSR antagonist	IMPase Li inh	HTT aggregate	IMPase cell inh
CC(C)[C@@H](C)/C=C\[C@@H](C)[C@@H]1CC[C@H]2C3=CC=C4C[C@@H](O)CC[C@]4(C)[C@H]3CC[C@]21C	.	-6%[10 µM]	.	-4%	.	.
CC(C)CCn1c(Oc2ccc(Cl)cc2)nc2c1c(=O)n(C)c(=O)n2C	38	14%	?	14%[38.3 µM]	-17%	2
Cc1nc(NCCN2CCOCC2)c2oc3ccccc3c2n1	24	-8%	4%[46.1 µM]	-3%[38.3 µM]	-9%	22
N=C1S/C(=C\c2ccco2)C(=O)N1c1ccc2c(c1)OCO2	.	-21%	-13%	1%	17%	.
CCN1CCN(CCCNC(=O)c2cn(CCOC)c(=O)c3c2c2ccccc2n3C)CC1	-101*	17%[10 µM]	-8%[46.1 µM]	5%	-6%	7
COc1ccc2cc3c(N)nn(C(=O)Cc4ccc(Cl)cc4)c3nc2c1	13	15%	-7%[46.1 µM]	17%[38.3 µM]	7.9µM*	-1
Cc1cc(C(=O)N2CCCCCC2)cs1	-124*	-5%[0.074 µM]	-2%[46.1 µM]	28%[38.3 µM]	-2%	11[1.84 µM]
CCNc1ncc2nc(-c3ccc(F)cc3)c(=O)n(-c3ccccc3)c2n1	.	-8%	.	-16%	.	.
C=C(C(C)=O)C(O)c1ccccc1 (stereo not drawn)	.	-26%	.	58%	.	.
Cc1ccc(OCC(=O)N2CC(C)OC(C)C2)c([N+](=O)[O-])n1 (stereo not drawn)	.	0.05µM*	20%	2%	3%	.
Cc1cccn2cc(CNC(=O)C3CCCCC3)nc12	-100*	5%[10 µM]	3%[46.1 µM]	-2%	-12%	6
COc1ccc(-c2nc3cnc(N4CCN(C)CC4)nc3n(-c3ccc(OC)cc3)c2=O)cc1	.	-12%	.	0%	.	.
CCCCC#Cc1nc(N)c2ncn([C@@H]3O[C@@H](C(=O)NCC)[C@H](O)[C@@H]3O)c2n1	.	-16%[1.9 µM]	.	.	.	-3
Cn1cccc1C(=O)N1CCC2(CC1)CCN(c1ccccc1)CC2	.	-64%	.	11%	.	.
CCN1CCN(C2=CC3=CC(=C(C#N)C#N)CCC3CC2)CC1 (stereo not drawn)	.	.	-59%	25%	2.8µM*	.
Cc1ccccc1C1NC(=S)NC2=C1C(=O)CCC2 (stereo not drawn)	.	-20%	12%	-6%	-10%[9.22 µM]	.
Cc1ccc2oc(-c3cccc(NC(=O)c4ccc(Br)o4)c3C)nc2c1	?	-50%	-3%[46.1 µM]	20%[38.3 µM]	-15%	1
O=C(OCCN1C(=O)c2cccc3c(N4CCOCC4)ccc(c23)C1=O)c1ccc(Cl)cc1Cl	-98*	-2%[10 µM]	?	14%	-8%	-2
Cc1cc(C(F)(F)F)nn1CC(=O)Nc1ccc(Br)c2cccnc12	-100*	8%[10 µM]	-9%[46.1 µM]	9%	11%	-12
CC(C)(C)n1ncc(Oc2ccccc2[N+](=O)[O-])c(Cl)c1=O	-26	.	15%	2%	13µM*	.
N=c1ccn(CC(=O)c2ccc(-c3ccccc3)cc2)cc1	.	-65%[10 µM]	5%	7%	-43%[9.22 µM]	.
CC(C)[C@H](NC(=O)c1ccccc1)C(=O)OCC(=O)NCCc1ccc(F)cc1	-134*	5%[10 µM]	9%	9%	6%	.
O=C1[C@H]2[C@H]3[C@H](O)[C@H](O)C/C(=N/OC[C@@H](O)COCc4ccco4)[C@@H]3CC[C@@H]2C(=O)N1Cc1ccccc1	.	-15%[10 µM]	.	.	.	.
c1ccc2c(c1)Nc1cc3ccccc3cc1S2	.	-10%[10 µM]	?	.	6%[9.22 µM]	.
Cc1nc(-n2[nH]c3c(c2=O)CCCC3)[nH]c(=O)c1Cc1ccccc1	37	-48%[10 µM]	7.9µM*	29%[38.3 µM]	?	8
